The list is not random: actives were taken first. Their share in the collection is about 3.3%.
AmpC inh no detg: AmpC beta-lactamase inhibition without detergent | 0.52% of 330,000 active | AmpC nitrocefin hydrolysis, absorbance 480 nm, 0.0001% Triton | P00811 | Potency, µM (highest dose often 57.1 µM), hits mostly inhibitors; also: nearly all actives have a fitted effect of over 20% in size
Target sequence (P00811 whole entry, looked up): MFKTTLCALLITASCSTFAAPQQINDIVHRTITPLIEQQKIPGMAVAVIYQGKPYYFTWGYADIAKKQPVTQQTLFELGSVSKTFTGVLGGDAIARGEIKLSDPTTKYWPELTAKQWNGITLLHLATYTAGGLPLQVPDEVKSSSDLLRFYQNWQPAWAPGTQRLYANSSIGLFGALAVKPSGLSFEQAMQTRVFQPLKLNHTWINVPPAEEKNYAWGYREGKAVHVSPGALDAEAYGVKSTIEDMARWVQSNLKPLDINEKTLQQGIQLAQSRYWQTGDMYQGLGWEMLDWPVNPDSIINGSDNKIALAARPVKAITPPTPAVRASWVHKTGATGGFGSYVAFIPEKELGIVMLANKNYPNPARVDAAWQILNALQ
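AmpC (5.3 nM in the dispensed reagent) in 20 mM phosphate pH 7.0 with 0.01% (detergent screen) or 0.0001% Triton X-100 was preincubated with compounds for 15 min at room temperature. Nitrocefin was then added from an 800 uM solution, and hydrolysis was followed at 480 nm.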
AmpC inh detg: inhibitors of E. coli AmpC beta-lactamase with detergent; P00811; AmpC hydrolysis of nitrocefin, absorbance 480 nm, 0.01% Triton; Potency, µM (doses to about 114 µM), actives largely listed as inhibitors; 0.041% of 370,000 active; AID 485294; also: nearly all actives have a fitted effect of over 25% in size
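20 mM phosphate pH 7.0 + 0.01% (detergent screen) or 0.0001% Triton X-100; 5.3 nM AmpC reagent; cpd preinc 15 min RT; nitrocefin (800 uM stock) to start; A480 q20 s × 4 min; Activity was normalised to no-enzyme and no-compound control wells.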
Sm TGR inh: blocks Schistosoma mansoni thioredoxin glutathione reductase; Potency, µM (series often up to 114 µM), most hits filed as inhibitors; Q962Y6; 3% of 360,000 active; purified TGR, DTNB reduction, TNB absorbance 405 nm; also: nearly all actives have a fitted effect of over 60% in size
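First, TGR (20 nM dispensed) and NADPH were mixed with compound. Second, a 15 min room-temperature incubation followed. Third, further NADPH and then DTNB were added to start the reaction. Finally, TNB absorbance was monitored kinetically.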
Each line names hits and unclear results; the compound was inactive in the other large screens. Calls follow the shape of the dose curve; as a rule, active = well fitted curve in the direction sought with a large enough effect; inconclusive = small, poorly fitted or top-dose-only effect, or another doubt; inactive = no such curve, though single readings can be large; an effect the other way counts as inactive or inconclusive.

Cc1cc(C)n(-c2nc3ccccc3nc2Nc2ccc(Cl)cc2Cl)n1	none (no result: AmpC inh no detg)
N=C1/C(=C\c2coc3ccccc3c2=O)C(=O)N=C2SC(c3ccncc3)=NN12	none
COc1cccc2cc(S(=O)(=O)c3ccccc3)c(=Nc3ccc4c(c3)OCCO4)oc12	AmpC inh no detg 3.5µM
CCN(CC)C1=N/C(=C\c2ccco2)C(=O)N1c1ccccc1	AmpC inh detg inconclusive, Sm TGR inh 45µM
CCC(=O)c1ccc(OC(=O)Cc2ccc(OC)cc2)cc1	none
COc1cccc(CNC(=O)CCS(=O)(=O)c2cccc3nonc23)c1	AmpC inh detg inconclusive, Sm TGR inh 44.7µM
C=CCc1cc(/C=C2/NC(=S)NC2=O)cc(OC)c1O	none
O=C(/C=C/c1ccco1)NCc1ccc(F)cc1	Sm TGR inh 3.2µM
O=C(CSc1nnc(CNC(=O)c2c(F)cccc2F)o1)NCc1ccc(F)cc1	Sm TGR inh 28µM
COc1ccc(-c2nc(CS(=O)CC(=O)NCc3ccc4c(c3)OCO4)c(C)o2)cc1 (configuration not stated)	AmpC inh detg inconclusive
CC(C)CCNC(=O)C(=O)Nc1ccc2c(c1)N(S(=O)(=O)c1cccs1)CCC2	AmpC inh detg inconclusive
CCOC(=O)c1c(-c2ccc(C)o2)csc1NC(=O)COC(=O)c1ccc(NC(N)=O)cc1	Sm TGR inh 10µM
COc1cc(CC(=O)OCC(=O)N2CCCCC2)cc(OC)c1OC	none
CCOc1cc(/C=C2\C(=O)N(Cc3ccc(C)cc3)C(C)=C2C(=O)OC)ccc1O	AmpC inh detg inconclusive, Sm TGR inh 22µM
CCC(=O)Nc1cc2c3c(c1)CCC(=O)N3CCC2	none
CN1CCO/C1=C(\C(Cl)=C(Cl)Cl)[N+](=O)[O-]	Sm TGR inh 32µM
O=C(Cn1cncn1)NCc1cc(F)ccc1F	none
O=C1CC(N2CCN(c3ccccc3Cl)CC2)C(=O)N1c1cccc(F)c1 (configuration not stated)	Sm TGR inh 40µM
CCN=C1S/C(=C\c2ccc(Sc3ccc(Cl)cc3)o2)C(=O)N1CC	Sm TGR inh 44.7µM
COC(=O)c1cc(S(=O)(=O)NCCc2ccc(SC)cc2)c[nH]1	none
Cc1c(-c2ccccc2)nc(N)c(C#N)c1-c1ccco1	Sm TGR inh 35µM
COc1ccc(OC)c(-c2noc(N3CCN(c4ccc(C(C)=O)cc4)CC3)n2)c1	none (no result: AmpC inh no detg)
Cc1ccc(-c2nc(CS(=O)CC(=O)NCc3ccco3)c(C)o2)cc1 (configuration not stated)	Sm TGR inh 50µM
Cc1noc(/C=C/c2ccco2)c1S(=O)(=O)N1CCC(C(=O)NCc2ccco2)CC1	Sm TGR inh inconclusive
COc1cc(OC)cc(C(=O)N2CCN(Cc3ccccc3[N+](=O)[O-])CC2)c1	none
O=C(COc1ccccc1F)N1N=C(c2cccs2)CC1c1ccco1 (configuration not stated)	Sm TGR inh 25.1µM
O=C(c1cc2ccccc2oc1=O)N(Cc1cccs1)Cc1cccs1	AmpC inh detg inconclusive
Cc1ccc(NC(=O)CCC(=O)OCC(=O)c2ccc(Oc3ccc([N+](=O)[O-])cc3)cc2)cc1C	none
O=C(CSc1n[nH]c(=O)n1C1CC1)Nc1ccc(F)c([N+](=O)[O-])c1	none
CCOc1ccc(-c2cn(-c3ccccc3OC)c(=S)[nH]2)cc1	none
CCC(C)NS(=O)(=O)c1ccc(F)c(C(=O)Nc2c(F)cc(F)cc2Br)c1 (configuration not stated)	none
CC(C)C[C@H](NC(=O)Nc1ccc(Oc2ccccc2)cc1)C(=O)O	none
CCc1cccc(NC(=O)C(c2ccccc2)N2Cc3ccccc3C2=O)c1 (configuration not stated)	none (no result: AmpC inh no detg)
O=C(O)c1ccc2c3c(ncnc13)-c1ccccc1C2=O	Sm TGR inh 50.1µM
COc1ccc(Br)cc1CNC(=O)c1cc(=O)[nH]c2ccc(S(=O)(=O)N3CCCCC3C)cc12 (configuration not stated)	none (no result: AmpC inh no detg)
CCOC(=O)C1=CN(Cc2ccco2)S(=O)(=O)N(C)C1c1ccc2ccccc2c1 (configuration not stated)	none (no result: AmpC inh detg, Sm TGR inh)
COc1ccccc1CNC(=O)CSc1nc(=O)[nH]c2c1CCCC2	none (no result: AmpC inh no detg)
N#Cc1cc(-c2ccccc2)nn1-c1ccccc1	AmpC inh detg inconclusive, Sm TGR inh 0.63µM
Cc1cccc(N2C(=O)NC(=O)/C(=C\C=C\c3ccco3)C2=O)c1	Sm TGR inh inconclusive
COc1ccc(/C=C/C(=O)NCCSCc2ccco2)cc1OC	Sm TGR inh 10µM
C#Cc1ccc([C@@H]2C=C(C(=O)NCc3ccccc3)O[C@H](OCc3ccc(CO)cc3)C2)cc1	Sm TGR inh inconclusive
CC1CCc2sc(C(=O)NCc3ccccn3)cc2C1 (configuration not stated)	none
CC(C)c1ccc(NC(=O)CN2C(=O)CCc3cc(S(=O)(=O)N4CCOCC4)ccc32)cc1	none (no result: AmpC inh no detg)
O=C(CN1C(=O)NC2(CCCCC2)C1=O)NCC(=O)Nc1ccc(F)c(F)c1	none
CC1CN(C(=O)c2ccc(COc3ccccc3Cl)o2)CC(C)O1 (configuration not stated)	none
Cc1ccc(Cl)c(OCC(=O)OC(C)C(=O)NC2CC2)c1 (configuration not stated)	AmpC inh detg inconclusive
CN(CCc1ccccn1)C(=S)Nc1ccc(Cl)cc1Cl	AmpC inh detg inconclusive
CCN(C1CCCCC1)S(=O)(=O)c1ccc(S(=O)(=O)N2CCN(CCC#N)CC2)cc1	AmpC inh no detg 6.3µM
CC(C)CC(=O)/C(=C\c1ccc(Cl)cc1Cl)n1cncn1	Sm TGR inh 22.4µM
COc1ccc(S(=O)(=O)n2nc(OC(=O)c3ccc(C)cc3)cc2N)cc1	none
O=C(CNC(=O)[C@@H]1Cc2ccccc2CN1)Nc1ccc2c(c1)OCCO2	none
COc1cc(-c2nc(S(=O)(=O)c3ccc(C)cc3)c(N(C)C)o2)cc(OC)c1OC	Sm TGR inh 18µM
CCOC(=O)C1CCN(C(=O)CN(c2ccc(Oc3ccccc3)cc2)S(C)(=O)=O)CC1	none
CCN1C(=O)CC(N2CCC(C(=O)N3CCCCCC3)CC2)C1=O (configuration not stated)	none
COc1ccc(-c2cc(C3CCNCC3)[nH]n2)cc1	Sm TGR inh 45µM
O=C(OCC(=O)c1ccc[nH]1)c1ccc(F)c(S(=O)(=O)N2CCOCC2)c1	none (no result: AmpC inh detg, Sm TGR inh)
COc1ccc(NC(=O)COC(=O)Cc2cccs2)cc1OC	none
N#CCCN1CCN(S(=O)(=O)c2ccc(S(=O)(=O)N3CCCCCC3)cc2)CC1	AmpC inh detg inconclusive
O=[N+]([O-])/C(C(=C(Cl)Cl)N1CCOCC1)=C1\NCCO1	none
CC(C)COc1ccc(C(=O)CCN2CCCCC2)cc1	Sm TGR inh 0.35µM
O=C(Nc1nnc(C2CC2)s1)C1COc2ccccc2O1 (configuration not stated)	Sm TGR inh inconclusive
CCOc1ccccc1NC(=O)CC1Nc2ccccc2NC1=O (configuration not stated)	Sm TGR inh inconclusive
O=C(CCNC(=O)c1ccco1)NCc1ccc(F)cc1	none (no result: AmpC inh detg, Sm TGR inh)
CC1=NN(c2ccc(C)cc2)C(=O)/C1=C\C=C\c1ccccc1	none
COc1cccc(OCc2ccc(Cl)cc2)c1C#N	none
COc1cccc(C2C(C(=O)c3cc4cccc(OC)c4o3)=C(O)C(=O)N2c2cc(C)on2)c1OC (configuration not stated)	AmpC inh no detg 20µM, AmpC inh detg inconclusive
Cc1ccc(CSCC(=O)Nc2ccc3c(c2)OCO3)cc1	none
CCCc1cc(=O)[nH]c(SCC(=O)N2c3ccccc3CC2C)n1 (configuration not stated)	none (no result: AmpC inh detg, Sm TGR inh)
